“And” between values parts separate entries of the source, which are not always exact repeats. Equal entries are not always repeated. A number with no mark means an inactive call.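 Rule for the calls: active = AUC reduced over 20% with Padj below 0.05 in at least 2 of 3 replicates; inactive = otherwise.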
tested on: Akkermansia muciniphila; test: growth AUC relative to DMSO control (median of replicates) (fraction); higher = more growth (less inhibition), active = hit call of the paper; conditions: 20 µM; 24 h
Procedure, shortened: (§1)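 Gut bacteria were grown singly in mGAM at 37 °C without oxygen, from OD600 0.05, alongside 20 µM compound in 1% DMSO, and OD600 was read each hour for 24 h. Area under the growth curve was normalised to the median of solvent-only wells per plate, or to row and column medians on the industrial chemical plate. The minimum OD was set to 0 beforehand, and the reported value is the median of three biological replicates grown on separate days.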

| SMILES | growth AUC |
| --- | --- |
| Cc1c(N)cccc1N | 0.946 |
| c1cc2ccc3cccc4ccc(c1)c2c34 | 0.918 |
| O=c1oc2ccccc2c(O)c1C1CC(c2ccc(-c3ccc(Br)cc3)cc2)Cc2ccccc21 (stereo not drawn) | 0.966 |
| COP(=O)(OC)SCn1c(=O)oc2cc(Cl)cnc21 | 0.883 |
| CNC(=O)ON=C(CSC)C(C)(C)C | 0.989 |
| COc1ccc(/C(=C/C(=O)N2CCOCC2)c2ccc(F)cc2)cc1OC | 0.998 |
| Cc1ccc(N=CN(C)C=Nc2ccc(C)cc2C)c(C)c1 | 1.13 |
| Cc1c(COC(=O)[C@@H]2[C@H](/C=C(\Cl)C(F)(F)F)C2(C)C)cccc1-c1ccccc1 | 0.924 |
| CCOP(=S)(OCC)Oc1cc(-c2ccccc2)on1 | 1.24 |
| COP(=O)(OC)C(O)C(Cl)(Cl)Cl (stereo not drawn) | 0.955 |
| C=CC(N)=O | 1.01 |
| CNC(=O)Oc1cc(C)c(S(C)=O)c(C)c1 (stereo not drawn) | 0.977 |
| COP(N)(=O)SC (stereo not drawn) | 1.22 |
| CCOP(=S)(OCC)Oc1nc(Cl)c(Cl)cc1Cl | 0.91 |
| CC(=NC#N)N(C)Cc1ccc(Cl)nc1 | 0.993 and 0.945 |
| O=C(NC(=O)c1c(F)cccc1F)Nc1ccc(Cl)cc1 | 1.14 |
| O=C(Nc1ccccc1)c1ccccc1I | 0.823 |
| COCc1c(F)c(F)c(COC(=O)[C@@H]2[C@@H](C=C(Cl)Cl)C2(C)C)c(F)c1F | 1.07 |
| CN1CSC(=S)N(C)C1 | 1.02 |
| O=C1c2ccccc2C(=O)N1SC(Cl)(Cl)Cl | 1 |

| SMILES | growth AUC |
| --- | --- |
| CC(C)(C)c1ccc(CCOc2ncnc3ccccc23)cc1 | 1.16 |
| NCP(=O)(O)O | 1.04 |
| CC1CNC(=S)N1 (stereo not drawn) | 1 |
| CC1(C)[C@H](/C=C(\Cl)C(F)(F)F)[C@@H]1C(=O)O[C@@H](C#N)c1cccc(Oc2ccccc2)c1 | 1.14 |
| COP(=S)(OC)SCN1C(=O)c2ccccc2C1=O | 0.901 |
| COP(=S)(OC)Oc1ccc(S(C)(=O)=O)c(C)c1 | 0.98 |
| CC(C)NC(=O)N1CC(=O)N(c2cc(Cl)cc(Cl)c2)C1=O | 0.919 |
| Cc1ccc(NC(=O)c2snnc2C)cc1Cl | 0.741 |
| COCC(=O)N(c1c(C)cccc1C)N1CCOC1=O | 0.966 |
| O=C(NC(=O)c1c(F)cccc1F)Nc1ccc(Cl)c(Oc2ncc(C(F)(F)F)cc2Cl)c1 | 1.14 |
| COP(=O)(OC)OC(Br)C(Cl)(Cl)Br (stereo not drawn) | 0.978 |
| CC(C)(COCc1cccc(Oc2ccccc2)c1)c1ccc(OC(F)(F)Br)cc1 | 0.955 |
| CC1(C)C(C=C(Cl)Cl)C1C(=O)OC(C#N)c1cccc(Oc2ccccc2)c1 (mixture of isomers) | 1.14 |
| CNC(=O)Oc1ccccc1OC(CCl)OC (stereo not drawn) | 1.17 |
| CCOP(=O)(OCC)Oc1ccc([N+](=O)[O-])cc1 | 0.962 |
| N#Cc1cc(Br)c(O)c(Br)c1 | 1.11 |
| COP(=S)(OC)Oc1cc(Cl)c(I)cc1Cl | 1.09 |
| COP(=S)(OC)Oc1ccc([N+](=O)[O-])cc1 | 1.18 |
| CC(C)[C@@H](Nc1ccc(C(F)(F)F)cc1Cl)C(=O)OC(C#N)c1cccc(Oc2ccccc2)c1 (stereo partly drawn) | 1.09 |

tested on: Bacteroides caccae; test: as above; conditions: 20 µM; 24 h
Procedure, shortened: as §1

| SMILES | growth AUC |
| --- | --- |
| Cc1c(N)cccc1N | 0.969 |
| c1cc2ccc3cccc4ccc(c1)c2c34 | 0.992 |
| O=c1oc2ccccc2c(O)c1C1CC(c2ccc(-c3ccc(Br)cc3)cc2)Cc2ccccc21 (stereo not drawn) | 0.91 |
| COP(=O)(OC)SCn1c(=O)oc2cc(Cl)cnc21 | 1.02 |
| CNC(=O)ON=C(CSC)C(C)(C)C | 1.01 |
| COc1ccc(/C(=C/C(=O)N2CCOCC2)c2ccc(F)cc2)cc1OC | 1.05 |
| Cc1ccc(N=CN(C)C=Nc2ccc(C)cc2C)c(C)c1 | 1.01 |
| Cc1c(COC(=O)[C@@H]2[C@H](/C=C(\Cl)C(F)(F)F)C2(C)C)cccc1-c1ccccc1 | 0.971 |
| CCOP(=S)(OCC)Oc1cc(-c2ccccc2)on1 | 0.984 |
| COP(=O)(OC)C(O)C(Cl)(Cl)Cl (stereo not drawn) | 1.04 |
| C=CC(N)=O | 0.985 |
| CNC(=O)Oc1cc(C)c(S(C)=O)c(C)c1 (stereo not drawn) | 0.949 |
| COP(N)(=O)SC (stereo not drawn) | 1.01 |
| CCOP(=S)(OCC)Oc1nc(Cl)c(Cl)cc1Cl | 0.999 |
| CC(=NC#N)N(C)Cc1ccc(Cl)nc1 | 0.979 and 0.959 |
| O=C(NC(=O)c1c(F)cccc1F)Nc1ccc(Cl)cc1 | 1.01 |
| O=C(Nc1ccccc1)c1ccccc1I | 1.03 |
| COCc1c(F)c(F)c(COC(=O)[C@@H]2[C@@H](C=C(Cl)Cl)C2(C)C)c(F)c1F | 0.953 |
| CN1CSC(=S)N(C)C1 | 1.01 |
| O=C1c2ccccc2C(=O)N1SC(Cl)(Cl)Cl | 1.02 |

| SMILES | growth AUC |
| --- | --- |
| CC(C)(C)c1ccc(CCOc2ncnc3ccccc23)cc1 | 0.952 |
| NCP(=O)(O)O | 1.02 |
| CC1CNC(=S)N1 (stereo not drawn) | 1.03 |
| CC1(C)[C@H](/C=C(\Cl)C(F)(F)F)[C@@H]1C(=O)O[C@@H](C#N)c1cccc(Oc2ccccc2)c1 | 0.983 |
| COP(=S)(OC)SCN1C(=O)c2ccccc2C1=O | 0.971 |
| COP(=S)(OC)Oc1ccc(S(C)(=O)=O)c(C)c1 | 0.994 |
| CC(C)NC(=O)N1CC(=O)N(c2cc(Cl)cc(Cl)c2)C1=O | 0.969 |
| Cc1ccc(NC(=O)c2snnc2C)cc1Cl | 0.968 |
| COCC(=O)N(c1c(C)cccc1C)N1CCOC1=O | 0.969 |
| O=C(NC(=O)c1c(F)cccc1F)Nc1ccc(Cl)c(Oc2ncc(C(F)(F)F)cc2Cl)c1 | 0.985 |
| COP(=O)(OC)OC(Br)C(Cl)(Cl)Br (stereo not drawn) | 0.987 |
| CC(C)(COCc1cccc(Oc2ccccc2)c1)c1ccc(OC(F)(F)Br)cc1 | 0.982 |
| CC1(C)C(C=C(Cl)Cl)C1C(=O)OC(C#N)c1cccc(Oc2ccccc2)c1 (mixture of isomers) | 0.963 |
| CNC(=O)Oc1ccccc1OC(CCl)OC (stereo not drawn) | 0.941 |
| CCOP(=O)(OCC)Oc1ccc([N+](=O)[O-])cc1 | 1.03 |
| N#Cc1cc(Br)c(O)c(Br)c1 | 0.896 |
| COP(=S)(OC)Oc1cc(Cl)c(I)cc1Cl | 0.999 |
| COP(=S)(OC)Oc1ccc([N+](=O)[O-])cc1 | 0.898 |
| CC(C)[C@@H](Nc1ccc(C(F)(F)F)cc1Cl)C(=O)OC(C#N)c1cccc(Oc2ccccc2)c1 (stereo partly drawn) | 1.02 |
